{
  "source": "PubChem BioAssay",
  "note": "Measured potencies and affinities stand elsewhere. Records with an inconclusive call do not appear. The source made the active and inactive calls.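 How the source made its calls: active means signal-lowering compounds whose fitted half-maximal concentration is at or below twice the top tested dose in every run; inconclusive means runs disagree, flat 30 to 70% inhibition, or poor curve fit; inactive means the rest.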",
  "data": [
    {"assay": "CMV-driven luciferase expression suppression in HEK293 – cell-based, luminescence, dry powder, counter-screen for Pax8 inhibitor project, dose response (AID 743020);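 further: HEK293 cells stably expressing the CMV luciferase reporter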", "conditions": "HEK293 CMV-luciferase reporter, SteadyGlo luminescence, 24 h; series mostly up to 35 µM", "values": [
      {"smiles": "C[C@@H]1CCCCO[C@H](CN(C)Cc2ccc(C(F)(F)F)cc2)[C@H](C)CN([C@H](C)CO)C(=O)c2cc(NS(=O)(=O)c3ccc(F)cc3)ccc2O1", "outcome": "inactive"},
      {"smiles": "C[C@@H]1CN([C@H](C)CO)C(=O)c2cc(NC(=O)c3ccncc3)ccc2O[C@@H](C)CCCCO[C@H]1CN(C)Cc1ccc(C(F)(F)F)cc1", "outcome": "inactive"},
      {"smiles": "O=C(C[C@H]1CC[C@H]2[C@@H](COC[C@@H](O)CN2S(=O)(=O)c2ccccc2Cl)O1)N1CCC(Cc2ccccc2)CC1", "outcome": "inactive"},
      {"smiles": "C[C@@H]1CN([C@@H](C)CO)C(=O)c2ccccc2-c2ccccc2CO[C@H]1CN(C)Cc1ccccc1C(F)(F)F", "outcome": "inactive"},
      {"smiles": "C[C@@H]1CN([C@@H](C)CO)S(=O)(=O)c2ccc(C#Cc3ccccc3F)cc2O[C@H]1CN(C)CC1CCOCC1", "outcome": "inactive"},
      {"smiles": "C[C@@H]1CN([C@@H](C)CO)C(=O)Cc2cc(NC(=O)Nc3ccc(C(F)(F)F)cc3)ccc2O[C@H]1CN(C)S(=O)(=O)c1ccc(F)cc1", "outcome": "inactive"},
      {"smiles": "C[C@@H]1CCCCO[C@H](CN(C)C(=O)Nc2ccc(F)cc2)[C@@H](C)CN([C@@H](C)CO)C(=O)c2cc(NC(=O)Nc3ccc(C(F)(F)F)cc3)ccc2O1", "outcome": "inactive"},
      {"smiles": "C[C@@H]1CCCCO[C@@H](CN(C)Cc2ccc(C(F)(F)F)cc2)[C@H](C)CN([C@H](C)CO)C(=O)c2cc(NS(=O)(=O)c3ccc(Cl)cc3)ccc2O1", "outcome": "inactive"},
      {"smiles": "C[C@@H]1CCCCO[C@@H](CN(C)C(=O)C2CCCCC2)[C@H](C)CN([C@H](C)CO)C(=O)c2cc(NC(=O)Nc3ccc(F)cc3)ccc2O1", "outcome": "inactive"},
      {"smiles": "C[C@H](CO)N1C[C@H](C)[C@H](CN(C)Cc2ccc(Cl)c(Cl)c2)Oc2c(NS(=O)(=O)c3ccc(Cl)cc3)cccc2C1=O", "outcome": "inactive"},
      {"smiles": "C[C@@H]1CCCCO[C@@H](CN(C)Cc2ccc(Cl)c(Cl)c2)[C@H](C)CN([C@@H](C)CO)C(=O)c2cc(NC(=O)Cc3ccccc3)ccc2O1", "outcome": "inactive"},
      {"smiles": "C[C@H](CO)N1C[C@H](C)[C@H](CN(C)Cc2ccc3c(c2)OCO3)Oc2ccc(NC(=O)Nc3cccc4ccccc34)cc2C1=O", "outcome": "inactive"},
      {"smiles": "COc1ccccc1-c1ccc2c(c1)[C@H]1[C@H](CCN1S(=O)(=O)c1ccccc1F)[C@H](CO)N2", "outcome": "inactive"},
      {"smiles": "C[C@@H]1CN([C@H](C)CO)C(=O)c2cc(NC(=O)c3ccccc3)ccc2O[C@@H](C)CCCCO[C@H]1CN(C)Cc1ccc(C(F)(F)F)cc1", "outcome": "inactive"},
      {"smiles": "C[C@H]1CCCCO[C@@H](CN(C)C(=O)c2ccccc2)[C@@H](C)CN([C@@H](C)CO)C(=O)c2cc(NC(=O)Nc3ccc(C(F)(F)F)cc3)ccc2O1", "outcome": "inactive"},
      {"smiles": "Cc1ccc(S(=O)(=O)N(C)C[C@H]2Oc3c(NC(=O)Nc4ccc(F)cc4)cccc3C(=O)N([C@@H](C)CO)C[C@H]2C)cc1", "outcome": "inactive"},
      {"smiles": "O=S(=O)(c1ccc(F)cc1)N1C[C@H]2[C@@H](c3ccccc31)[C@H](CO)N2Cc1ccccc1Cl", "outcome": "inactive"},
      {"smiles": "Cc1ccc(S(=O)(=O)N(C)C[C@H]2OCCCC[C@@H](C)Oc3ccc(NS(=O)(=O)c4ccc(F)cc4)cc3C(=O)N([C@@H](C)CO)C[C@H]2C)cc1", "outcome": "inactive"},
      {"smiles": "C[C@H](CO)N1C[C@H](C)[C@@H](CN(C)CC2CCCCC2)Oc2ccc(NC(=O)Nc3ccc4c(c3)OCO4)cc2CC1=O", "outcome": "inactive"},
      {"smiles": "O=C(C[C@@H]1C[C@H]2c3cc(NC(=O)C4CCOCC4)ccc3O[C@H]2[C@H](CO)O1)NCc1ccc(Oc2ccccc2)cc1", "outcome": "inactive"},
      {"smiles": "C[C@H]1CCCCO[C@@H](CN(C)Cc2ccc(C(F)(F)F)cc2)[C@@H](C)CN([C@@H](C)CO)C(=O)c2cc(NS(=O)(=O)c3cccs3)ccc2O1", "outcome": "inactive"},
      {"smiles": "C[C@H](CO)N1C[C@H](C)[C@@H](CN(C)Cc2ccc(Cl)c(Cl)c2)OCCCC[C@H](C)Oc2ccc(NC(=O)Nc3ccc(C(F)(F)F)cc3)cc2C1=O", "outcome": "inactive"},
      {"smiles": "C[C@@H]1CCCCO[C@H](CN(C)C(=O)C2CCCCC2)[C@@H](C)CN([C@@H](C)CO)C(=O)c2cc(NC(=O)Nc3ccccc3)ccc2O1", "outcome": "inactive"},
      {"smiles": "C[C@@H]1CN([C@H](C)CO)C(=O)Cc2cc(NC(=O)Nc3ccc(F)cc3)ccc2O[C@@H]1CN(C)Cc1ccc(Cl)c(Cl)c1", "outcome": "inactive"},
      {"smiles": "C[C@H]1CN([C@@H](C)CO)C(=O)CCCn2nncc2CO[C@@H]1CN(C)C(=O)Nc1ccc(-c2cccs2)cc1", "outcome": "inactive"},
      {"smiles": "C[C@@H]1CCCCO[C@H](CN(C)CC2CCCCC2)[C@H](C)CN([C@H](C)CO)C(=O)c2cc(NS(=O)(=O)c3ccc(Cl)cc3)ccc2O1", "outcome": "inactive"},
      {"smiles": "Cc1cccc(S(=O)(=O)N2CC[C@@H]3[C@H](CO)Nc4ccc(C5=CCCCC5)cc4[C@@H]32)c1", "outcome": "inactive"},
      {"smiles": "C[C@H]1CN([C@@H](C)CO)C(=O)c2c(c3ccccc3n2C)-c2ccccc2CO[C@@H]1CN(C)Cc1ccc(-c2ccccc2)cc1", "outcome": "inactive"},
      {"smiles": "C[C@@H]1CN([C@@H](C)CO)C(=O)c2c(c3ccccc3n2C)-c2ccccc2CO[C@H]1CN(C)C(=O)Nc1ccc2c(c1)OCO2", "outcome": "inactive"},
      {"smiles": "CN1c2ccc(C#Cc3cccnc3)cc2[C@@H]2[C@@H](CCN2C(=O)Cc2cccnc2)[C@@H]1CO", "outcome": "inactive"},
      {"smiles": "C[C@@H]1CN([C@@H](C)CO)C(=O)c2cc(NS(=O)(=O)c3ccc(F)cc3)ccc2O[C@@H](C)CCCCO[C@H]1CN(C)Cc1ccc(C(F)(F)F)cc1", "outcome": "inactive"},
      {"smiles": "C[C@@H]1CN([C@@H](C)CO)C(=O)c2cc(NC(=O)Nc3ccc(C(F)(F)F)cc3)ccc2O[C@@H](C)CCCCO[C@H]1CN(C)Cc1ccc(Cl)c(Cl)c1", "outcome": "inactive"},
      {"smiles": "C[C@H](CO)N1C[C@H](C)[C@@H](CN(C)Cc2ccc(C(F)(F)F)cc2)Oc2ccc(NS(=O)(=O)c3ccc(F)cc3)cc2CC1=O", "outcome": "inactive"},
      {"smiles": "C[C@@H]1CCCCO[C@@H](CN(C)C(=O)C2CCCCC2)[C@H](C)CN([C@H](C)CO)C(=O)c2cc(NS(=O)(=O)c3ccc(Cl)cc3)ccc2O1", "outcome": "inactive"},
      {"smiles": "COc1cccc(-c2ccc3c(c2)[C@@H]2[C@@H](CCN2C(=O)NC2CCCCC2)[C@H](CO)N3C)c1", "outcome": "inactive"},
      {"smiles": "C[C@@H]1CCCCO[C@@H](CN(C)Cc2ccccc2)[C@@H](C)CN([C@H](C)CO)C(=O)c2cc(NC(=O)Nc3ccc(C(F)(F)F)cc3)ccc2O1", "outcome": "inactive"},
      {"smiles": "C[C@@H]1CN([C@H](C)CO)C(=O)Cc2cc(NC(=O)Nc3ccc(F)cc3)ccc2O[C@H]1CN(C)C(=O)Nc1ccc(C(F)(F)F)cc1", "outcome": "inactive"},
      {"smiles": "C[C@H](CO)N1C[C@H](C)[C@@H](CN(C)Cc2ccc(Oc3ccccc3)cc2)OCc2ccccc2-c2c(n(C)c3ccccc23)C1=O", "outcome": "inactive"},
      {"smiles": "C[C@@H]1CCCCO[C@@H](CN(C)CC2CCCCC2)[C@@H](C)CN([C@@H](C)CO)C(=O)c2cc(NC(=O)Nc3ccc(C(F)(F)F)cc3)ccc2O1", "outcome": "inactive"},
      {"smiles": "C[C@H]1CCCCO[C@H](CN(C)S(=O)(=O)c2ccc(Cl)cc2)[C@@H](C)CN([C@@H](C)CO)C(=O)c2cc(NS(=O)(=O)c3ccc(Cl)cc3)ccc2O1", "outcome": "inactive"}
    ]}
  ]
}
